# LASV entry inh – Lassa virus entry inhibition | 300,000 tested, 1.2% active | Potency, µM (series often up to 37.9 µM), inactives show at the highest dose activity change, negative = inhibition, usual class: inhibitors | Lassa virus pseudotype entry inhibition, cell reporter; calls by dose curve; tested in HEK293 cells; also: potency is read from the fitted curve at half-maximal effect; % is scaled to controls: 0 for no effect and ±100 for the full control effect; nearly all actives have a fitted effect of over 50% in size
# MARV entry inh – inhibitors of Marburg virus binding or cell entry; Marburg virus pseudotyped entry inhibition, cell reporter; Potency, µM (series often up to 37.8 µM), for the others: top-dose activity change, negative = inhibition, hits mostly inhibitors; 300,000 tested, 1.8% active; AID 540276; calls by dose curve; tested in HEK293 cells; also: potency is read from the fitted curve at half-maximal effect; % is scaled to controls: 0 for no effect and ±100 for the full control effect
# Cycloheximide cs – affects cycloheximide protein synthesis inhibition readout, counter-screen; cell reporter, cycloheximide protein synthesis inhibition counterscreen; max response, %; 300,000 tested, 12% active; in the data active = max response mostly above about 13%, no sharp cut-off; inactive = mostly below about 14%; also: read at 38.3 µM for the half of the compounds with a filed dose; 0% is about no effect
# Shiga toxin inh – inhibitors of Shiga toxin in Vero cells; Vero cells, Shiga toxin protein synthesis inhibition reporter; inhibition, % at 38.7 µM; 290,000 tested, 9.2% active; AID 2315; in the data active = inhibition mostly above about 28%, no sharp cut-off; inactive = mostly below about 43%; also: 0% is about no effect
# Pf growth 48h – P. falciparum growth inhibition at 48 hours (one generation). P. falciparum luciferase growth in erythrocytes, 48 h. 310,000 tested, 5.9% active. AID 504832. Potency, µM (highest dose often 28.7 µM), without a hit: at the top dose activity change, negative = inhibition, most hits filed as inhibitors; also: potency is read from the fitted curve at half-maximal effect; % is scaled to controls: 0 for no effect and ±100 for the full control effect
#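 Luminescence readout; reporter = integrated firefly luciferase in P. falciparum. RBC culture at 2% hematocrit, 0.1% parasitemia final, 37 C/5% CO2; decreased signal taken as growth inhibition.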
# Pf growth 96h – P. falciparum growth inhibition at 96 hours; 320,000 tested, 6.9% active; P. falciparum luciferase reporter growth, 96 h; Potency, µM (highest dose often 28.7 µM), without a hit: top-dose activity change, negative = inhibition, hits mostly inhibitors; also: potency is read from the fitted curve at half-maximal effect; % is scaled to controls: 0 for no effect and ±100 for the full control effect
#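 Luminescence readout: decreased luciferase signal marks inhibited growth of reporter-expressing P. falciparum in infected red cells (2% hematocrit, 0.05% parasitemia final), exposed to compound two generations (96 h, 37 C, 5% CO2).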
# Starred values were filed as active, the others as inactive; u = inconclusive; x = no result shown; [ ] = dose if it differs, or a comment. Only some compounds are listed: those with a hit (about 19% of all), similar ones and a draw of the others. Unless noted, calls follow the shape of the dose curve; as a rule, active = well fitted inhibition curve with a large enough effect; inconclusive = small, poorly fitted or top-dose-only effect, or another doubt; inactive = no such curve, though single readings can be large or run the other way.
SMILES,LASV entry inh,MARV entry inh,Cycloheximide cs,Shiga toxin inh,Pf growth 48h,Pf growth 96h
COc1cccc(C2=NO[C@@H]3C(=O)N(c4ccc5c(c4)OCCO5)C(=O)[C@H]23)c1OC,8.8%,3.9%,66.0*,109.1*,54.4%,5.0%
CC(=O)c1cccc(NC(=O)CN2C=NS(=O)(=O)c3ccc(C)cc32)c1,u,0.5%[46.1 µM],-1.9,1.6,u,-0.7%
C[C@@H]1CCN(C(=O)[C@H](CCCNC(=N)N)NS(=O)(=O)c2cccc3c2NC[C@H](C)C3)[C@@H](C(=O)O)C1,x,x,x,x,-16.3%,1.1%
CC(C)CN1C(=O)C(=O)N(CC(=O)N2c3ccccc3NC(=O)CC2C)C1=O (stereo unspecified),8.6%,3.6%,x,x,-0.3%,55.6%
O=C(NCCC1=CCCCC1)c1ccc(Cl)c(S(=O)(=O)N2CCCCC2)c1,x,x,30.4,49.7,9.28µM*,5.86µM*
CN(C)c1nc2sc3c(c2c(=O)n1C)CC(C)(C)OC3,u,3.6%,10.6*,44.2*,20.5%,27.9%
Cc1cccc(OCC(=O)NCC(c2cccs2)N2CCOCC2)c1 (stereo unspecified),15.9%,7.2%,x,x,-1.2%,-8.2%
O=C(CCN1C(=O)C2C3CCC(C3)C2C1=O)OCC(=O)c1ccc(Br)cc1 (stereo unspecified),x,x,-0.3,-2.2,29.7%,-3.2%
C/C(CC(=O)Nc1cccc(Cl)c1Cl)=N\NC(=O)c1ccccc1N,-0.2%,u,37.4*,111.9*,6.3%,27.7%
O=C(COc1ccccc1)NC1CCCCCCC1,x,x,27.5*,44.4*,36.2%,-6.8%
Cc1ccc(OCCn2c(CCCO)nc3ccccc32)cc1,-3.2%,-19.4%,-4.7,-13.8,u,71.7%
COc1cc2c(cc1OC)CN(C(=O)CSc1nc(N)c(C#N)cc1C#N)CC2,0.4%,-2.4%,-4.4,21.9,-19.7%,4.6%[5.75 µM]
COc1cc(-c2nnc(-c3ccncc3)o2)ccc1OCc1ccccc1,-18.8%,-19.6%,-11.0,-17.5,9.8%,-12.3%
Cn1nc(OC(=O)Nc2ccc(F)cc2)cc1C(F)(F)F,7.3%,-3.0%,10.7,-3.9,8.1%,x
CC(C)Oc1ccc(/C(O)=C2/C(=O)C(=O)N(CCN3CCOCC3)C2c2ccccc2)cc1 (stereo unspecified),2.1%,u,25.2*,112.3*,-0.8%,x
Cn1c(SCC(=O)N2CCCCC2)nc2cccnc21,3.2%,-3.8%[46.1 µM],-1.0,17.7,30.0%,13.1µM*
COCc1cc(S(=O)c2ccc(Cl)cc2)nc(C)n1 (stereo unspecified),x,x,16.2*,20.8,-8.5%,-3.3%
NC(=O)c1cnccc1C=Cc1ccccc1,-0.5%,-18.0%,x,x,x,x
CCCOc1ccc(/C=N/Nc2cccc([N+](=O)[O-])c2)c(O)c1,u,u,82.4*,80.5*,u,u
O=C(COc1ccc(Cl)cc1Cl)OCC(=O)c1ccc[nH]1,x,x,x,x,-5.6%,16.4%
CN1CCN(CC(=O)Nc2nc3ccccc3s2)CC1,x,x,17.5*,25.7,29.6%,0.0%
Cc1ccc2c(c1)C1CN(C)CCC1N2C(=S)NC(=O)c1ccc(Br)cc1 (stereo unspecified),x,x,0.9,-3.6,u,u
CCC(C)NC(=O)c1cc2c(=O)n(CC)c3ccccc3c2s1 (stereo unspecified),u,-8.7%,11.6*,8.8,7.6%[0.00184 µM],u
O=C1OCCN/C1=C\C(=O)c1ccccc1,12.4%,4.8%[14.2 µM],-1.1,-3.0,89.3%,114.9%
Cc1cc(OCC(=O)Nc2ccc(N3CCN(C)CC3)cc2)ccc1Cl,x,x,38.0*,76.9*,-24.5%,u
SMILES,LASV entry inh,MARV entry inh,Cycloheximide cs,Shiga toxin inh,Pf growth 48h,Pf growth 96h
CCCOc1ccc(/C=N/NC(=S)Nc2ccccc2[N+](=O)[O-])c(O)c1,8.2µM*,u,92.9*,75.5*,2.62µM*,u
COC(=O)c1scc(C)c1S(=O)(=O)Nc1ccc(C)cc1,u,u,-1.3,26.6,u,11.7µM*
Cc1ccc2c(c1)C1CN(C)CCC1N2C(=O)c1cccnc1Cl (stereo unspecified),x,x,-1.6,-3.0,-15.4%,46.7%
Cn1c(-c2ccccc2)cnc1SCC(=O)N1CCCCC1,3.55µM*,u,0.9,-4.6,355.6%,16.9%
O=[N+]([O-])c1ccccc1-c1ccc(C(=S)N2CCCCC2)o1,-12.5%,u,58.3*,62.5*,135.6%,181.7%
CCCC(=O)c1ccc(N2CCN(C(=O)c3cccs3)CC2)c(F)c1,x,x,9.6,30.4,0.0%,-5.5%
CCC(COC(=O)NC)NC(=O)Oc1ccccc1 (stereo unspecified),8.5%,17.1%,-4.4,-17.1,56.9%,4.65µM*
Cc1ccnc(NC(=O)COc2ccc(Cl)cc2)n1,x,x,24.8*,40.7,67.1%,42.2%
O=C(Nc1nccs1)c1nc[nH]c1C(=O)N1CCc2ccccc2C1,x,x,x,x,36.2%,32.3%
Cc1cc(C(=O)Cn2nc(C(=O)O)c3ccccc3c2=O)c(C)n1-c1ccc(F)cc1,10.7%,u,48.7*,154.6*,27.4%,125.8%
Cc1ccc(C2C(C(=O)c3cccs3)=C(O)C(=O)N2CCN2CCOCC2)o1 (stereo unspecified),-1.1%,-24.3%,23.7*,49.9*,16.3%,u
Cc1ccc(N=N/C(=C\O)C(=O)c2ccncc2)cc1,u,u,9.5,30.7,x,u
O=C(O)C(O)(c1ccccc1)C1CCCCC1 (stereo unspecified),x,x,3.4,-6.8,-1.8%,u
COCCn1c(N)c(C(=O)NCc2cccs2)c2nc3ccccc3nc21,-0.5%,u,-3.7,-4.0,u,u
Cc1cc(S(=O)(=O)N(Cc2ccccc2Cl)c2ccc3c(c2)CCC3)ccc1-n1cnnn1,u,u,-2.0,-4.7,11.7µM*,86.5%
COc1ccc(/C=C(\C#N)C(=O)OCC(=O)Nc2c(C)cccc2C)cc1,-5.4%,u,-3.1,-8.1,-1.3%,1.7%
O=C(NCCc1ccc(F)cc1)Nc1ccccc1,x,x,29.7*,30.8*,3.9%,u
CCOCCn1c(CN2CCN(c3ccc(F)cc3)CC2)nc2c1c(=O)n(C)c(=O)n2C,-26.5%,u,1.1,-16.2,x,7.38µM*
CNC(=O)c1ncccc1Nc1nc(Nc2cc3c(cc2OC)CCCN3C(=O)CN(C)C)nc2[nH]ccc12,3.97µM*,x,x,x,x,x
O=C(NC(=S)Nc1ccccc1N1CCCCC1)c1ccccc1,x,x,-4.4,-13.3,0.0%,-18.9%
Clc1ccc2ncc(-c3nnnn3-c3ccccc3)c(-c3ccccc3)c2c1,u,u,-2.6,-17.0,u,u
CN(C)c1ccc(/C=C/[N+](=O)[O-])cc1,0.3%,-15.2%,-1.0,8.1,19.2%,-0.3%
CC1CCC(NC(=O)c2cccc(S(=O)(=O)N3CCN(C)CC3)c2)CC1 (stereo unspecified),8.5%,2.4%,x,x,u,22.0%
CCCOc1ccc(/C=N/Nc2ccccc2[N+](=O)[O-])c(O)c1,2.82µM*,4.47µM*,57.5*,73.7*,232.8%,14.3%
O=C(Nc1ccc(NC(=O)N2CCN(c3ccccc3O)CC2)cc1)N1CCN(c2ccccc2O)CC1,u,-0.6%[46.1 µM],-3.7,4.1,u,5.86µM*
Clc1ccccc1-c1nn2c(-c3ccccn3)nnc2s1,u,u,3.6,-4.2,8.28µM*,-16.1%
COc1ccc(-n2c(SCC(=O)NCC3CCCO3)nc3c(c2=O)SCC3)cc1 (stereo unspecified),1.7%,2.3%,-2.2,-3.2,8.6%,16.5%
COc1ccc(OCC2CCNCC2)cc1,x,x,32.9*,38.7*,132.2%,2.3%
